Screening results as filed in PubChem.
L3MBTL1 block: inhibitors of human L3MBTL1 | 0.66% of 230,000 active | Q9Y468 | AID 485360 | AlphaScreen L3MBTL1–H3K9me1 peptide binding | Potency, µM (series often up to 57.1 µM), without a hit: at the top dose activity, negative = inhibition, actives largely listed as inhibitors; also: % is scaled to controls: 0 for no effect and ±100 for the full control effect; nearly all actives have a fitted effect of over 60% in size
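Displacement of a biotinylated histone H3(1-15) peptide monomethylated at Lys9 (75 nM) from L3MBTL1 (50 nM) was measured by AlphaScreen after a 30 min room-temperature compound incubation; cefsulodin titration served as intraplate control.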
BAZ2B inh: blocks human BAZ2B; Q9UIF8; AlphaScreen BAZ2B-H3K14Ac peptide displacement; Potency, µM (doses to about 114 µM), for the others: top-dose activity change, negative = inhibition, actives largely listed as inhibitors; 4.4% of 360,000 active; AID 504333; also: % is scaled to controls: 0 for no effect and ±100 for the full control effect; nearly all actives have a fitted effect of over 60% in size
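AlphaScreen displacement: compounds (up to 110uM) incubated 30 min at room temperature with a preformed 50 nM BAZ2B/50 nM biotinylated H3K14Ac peptide complex in PBS pH 7.4 with Tween-20. Donor and acceptor beads at 10 ug/mL final added, 20 min light-protected before reading.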
G9a inh: G9a (human) methyltransferase inhibition; Q96KQ7; G9a H3K9 monomethylation, AlphaScreen, 2 h; Potency, µM (series often up to 102 µM), for inactives: top-dose activity, negative = inhibition, hits mostly inhibitors; 8.8% of 350,000 active; also: % is scaled to controls: 0 for no effect and ±100 for the full control effect; nearly all actives have a fitted effect of over 75% in size
Target sequence (Q96KQ7 913-1193 limits assumed): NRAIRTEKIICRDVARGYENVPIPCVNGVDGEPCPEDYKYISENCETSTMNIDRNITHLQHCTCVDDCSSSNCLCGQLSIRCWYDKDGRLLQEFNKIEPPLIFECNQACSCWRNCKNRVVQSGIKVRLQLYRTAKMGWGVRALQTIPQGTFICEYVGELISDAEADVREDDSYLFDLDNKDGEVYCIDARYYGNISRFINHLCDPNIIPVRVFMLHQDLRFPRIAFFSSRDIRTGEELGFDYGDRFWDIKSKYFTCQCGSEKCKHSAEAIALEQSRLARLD
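Compounds were preincubated with 20 nM G9a for 15 min, after which biotinylated H3K9 peptide (500 nM) and SAM (20 uM) started a 2 h room-temperature reaction. Monomethylated product was quantified by antibody-based AlphaScreen chemiluminescence.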
Sfp inh: inhibitors of Bacillus subtilis Sfp phosphopantetheinyl transferase; 3.5% of 310,000 active; Biochemical Sfp PPTase activity, qHTS; Q9F4F7; Potency, µM, inactives show largest response in the series, negative = inhibition, most hits filed as inhibitors;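 also: the enzyme is Sfp with the accession as filed and its product quenches rhodamine fluorescence; 0% = enzyme reaction without inhibitor and -100% = no enzyme wells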
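Sfp 15 nM + cpd, 15 min RT; start w/ rhodamine-CoA 5 uM, BHQ-2-YbbR 12.5 uM (final); 50 mM Hepes pH 7.6, 10 mM MgCl2, 0.01% NP-40, 0.01% BSA; read 525/598 nm at 0 and 30 min.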
JMJD2A Tudor: blocks the human JMJD2A Tudor domain; AID 504339; O75164; Potency, µM (doses to about 114 µM), for the others: top-dose activity change, negative = inhibition, hits mostly inhibitors; AlphaScreen JMJD2A-Tudor / H3K4me3 peptide binding; 4.4% of 390,000 active; also: % is scaled to controls: 0 for no effect and ±100 for the full control effect; nearly all actives have a fitted effect of over 50% in size
HP1b binding inh: blocks HP1-beta chromodomain binding to methylated histone tails; P83916; 0.56% of 390,000 active; AID 540317; Potency, µM (series often up to 114 µM), for inactives: at the highest dose activity change, negative = inhibition, hits mostly inhibitors; AlphaScreen HP1-beta / biotin-H3K9me3 peptide binding; also: nearly all actives have a fitted effect of over 70% in size
Target sequence (P83916 whole entry, looked up): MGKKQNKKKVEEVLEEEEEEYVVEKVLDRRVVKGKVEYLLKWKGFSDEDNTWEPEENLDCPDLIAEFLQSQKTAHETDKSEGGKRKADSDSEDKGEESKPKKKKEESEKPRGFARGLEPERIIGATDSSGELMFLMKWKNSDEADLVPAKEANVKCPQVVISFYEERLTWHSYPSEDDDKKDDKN
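AlphaScreen: HP1-beta (50 nM) preformed 30 min with biotin-H3(1-18)K9me3 peptide (50 nM) in PBS pH 7.4, 0.01% Tween-20. Compound added for 30 min at RT, then streptavidin donor/nickel chelate acceptor beads (10 ug/mL) for 30 min.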
Numbers without * were called inactive; ? = inconclusive; . = no result given; [ ] = another dose, or the depositor's remark. Most compounds without a hit are left out; they make up all but 12% or so of the library. Calls follow the shape of the dose curve; as a rule, active = well fitted curve in the direction sought with a large enough effect; inconclusive = small, poorly fitted or top-dose-only effect, or another doubt; inactive = no such curve, though single readings can be large; an effect the other way counts as inactive or inconclusive. Potency is read from the fitted curve at half-maximal effect.

SMILES	L3MBTL1 block	BAZ2B inh	G9a inh	Sfp inh	JMJD2A Tudor	HP1b binding inh
Cc1sc(N)c(C(=O)c2cccc(C(F)(F)F)c2)c1C	.	.	.	79µM*	.	.
CC(Oc1ccc(Br)cc1Br)C(=O)Nc1cccnc1Cl (stereo unspecified)	.	33%	52%	-3%	44%	193%
CCOc1cc(/C=N/Nc2cccc(C(=O)O)c2)ccc1OC(=O)c1ccccc1	-20%	?	10µM*	1%	?	?
COc1ccc(C(=O)NCCc2c[nH]c3ccc(OC)cc23)cc1	.	?	-7%	6%	-18%	-5%
O=C1NC(=S)S/C1=C\c1cc(Cl)ccc1Cl	.	.	.	.	?	-34%
O=S(=O)(Nc1ccncc1)c1ccccc1	-3%	?	50µM*	17%	12%[57.1 µM]	47%
Cc1ccc(OCc2ccccc2Br)c([N+](=O)[O-])n1	.	14%	-6%	-3%	8%	30%
CC(=N\NC(=O)c1ccccc1)/C(=N/O)C(=O)Nc1ccccc1	.	56µM*	24%	4%	-10%	47%
CCOC(=O)CSc1nnc(CSc2nc3sc4c(c3c(=O)[nH]2)CCC4)n1-c1ccccc1	.	-5%	-24%	9%	-24%	15%
O=C(NC1CCCCC1)NC1CCN(C(=S)NCc2ccco2)CC1	5%	-1%	15%[59 µM]	13%	-11%	8%
CCOC(=O)/C(=N/Nc1ccc(OC)cc1)N1CCCc2ccccc21	-1%	28µM*	22µM*	-8%	?	71µM*
O=C(COc1ccccc1Cl)NNC(=O)c1ccc2nc[nH]c2c1	-9%	6%	0%	.	0%	22%
CS(=O)(=O)c1ncc(Cl)c(C(=O)Nc2ccc3ccccc3c2)n1	0%	-36%	10µM*	13µM*	3%	41%
C=CCn1c(C)cc(C(=O)CSc2n[nH]c(N)n2)c1C	.	-2%	32µM*	-11%	?	8%
O=C(CCCN1C(=O)C2CC=CCC2C1=O)Nc1cccc(F)c1 (stereo unspecified)	.	-2%	0%	8%	?	23%
CCCCC(=O)NC(=S)NNC(=O)CC	19%	18%	7.1µM*	?	7%[11.4 µM]	51%
O=C1c2ccccc2C(=O)c2c(NCc3cccnc3)cccc21	-21%	15%[57.1 µM]	?	-6%	?	?
O=C(C1=C(O)C(=O)N(CCN2CCOCC2)C1c1ccc([N+](=O)[O-])cc1)c1cc2ccccc2o1 (stereo unspecified)	.	-21%	40µM*	-29%	3%	5%
O=C(CN1CCN(S(=O)(=O)c2ccc(Cl)cc2)CC1)c1ccc(O)c(O)c1	.	?	.	56µM*	18µM*	-18%[57 µM]
NS(=O)(=O)c1ccc(NC2=CC(c3ccc([N+](=O)[O-])cc3)N(c3ccc(S(N)(=O)=O)cc3)C2=O)cc1 (stereo unspecified)	-23%	?	22µM*	11µM*	-32%	2%
Cc1cc(Br)c(NC(=O)CN2CCCC2)c(Br)c1	.	1%	-5%	13%	-21%	-18%
COc1ccc(OCC(O)COc2ccc(OC)cc2)cc1	-4%	2%	-8%[59 µM]	9%	-1%	23%
COc1ccc(C2C(C(=O)/C=C/c3ccco3)=C(O)C(=O)N2CCN2CCOCC2)cc1OC (stereo unspecified)	.	.	50µM*	?	-19%	21%
CCOc1ccc(-c2nc(C)c(C(C)=O)n2O)cc1	.	4%	?	18µM*	-19%	2%
CCOc1ccc(S(=O)(=O)N/N=C(\C)C2CCCCC2)cc1	4%	1%	15%[59 µM]	-24%	-11%	31%
SMILES	L3MBTL1 block	BAZ2B inh	G9a inh	Sfp inh	JMJD2A Tudor	HP1b binding inh
Cc1ccc(S(=O)(=O)N/N=C\c2cc3c(cc2Br)OCO3)cc1	-14%	-6%	-13%[59 µM]	9%	8%	31%
Cc1ccc(C)c(N2C(=O)C3C4C=CC(CC4)C3C2=O)c1 (stereo unspecified)	-5%[2.29 µM]	11%	-7%[0.501 µM]	-2%	-3%	25%
CCC(=O)Nc1nc(C)c(-c2csc(Nc3ccc(S(=O)(=O)Nc4cc(C)on4)cc3)n2)s1	.	-5%	50µM*	-17%	.	.
Cc1cc(/C=c2/sc3nc4ccccc4n3c2=O)c(C)n1-c1ccccn1	-7%	-10%	?	-23%	?	24%
CCCN(CC(=O)Nc1cc(Cl)ccc1Cl)C(=O)c1ccc2n[nH]nc2c1	17%	15%	0%[2.33 µM]	.	-15%	46%
CCCN(CCC)CCNC(=O)Cn1cnc2sc(C)c(S(=O)(=O)N3CCN(c4ccccc4OC)CC3)c2c1=O	.	2%	-2%[59 µM]	.	-15%	-4%
CCOc1ccc(NC(=O)c2cc3sc(Cl)cc3n2CC)cc1	.	5%	-1%[59 µM]	.	7%	41%
Cc1cc(Br)c(NC(=O)CCNC(=O)OCc2ccccc2)cc1C	0%	?	15%	7%	-3%	29%
CC(Oc1ccc(C#N)cc1)C(=O)NC1CCCC1 (stereo unspecified)	-1%	8%	13%[0.501 µM]	.	11%	45%
CCCn1c2c(c(=N)c3c1CCC3)CCCC2	-22%	-1%	13µM*	-6%	?	19%
O=C1C(=O)N(Cc2ccco2)C(c2cccc(Cl)c2)/C1=C(\O)c1ccc2c(c1)OCCO2 (stereo unspecified)	-10%	?	?	?	79µM*	-14%
Cc1ccc(-n2ncc(C(=O)NCCN3CCC(Cc4ccccc4)CC3)c2C2CCN(C(=O)OC(C)(C)C)CC2)cc1	.	-34%[57.1 µM]	?	.	?	2%
CCCOc1ccc(C(=O)Nc2cc3nn(-c4ccc(CC)cc4)nc3cc2C)cc1	.	-7%	3%[59 µM]	.	-5%	22%
CC(C)c1noc(-c2ccccc2OCC(=O)Nc2ccc([N+](=O)[O-])cc2)n1	.	-11%	?	.	-15%	31%
Cc1ccc(C2C3=C(CC(C)(C)CC3=O)N=C3c4ccccc4C(=O)C32)cc1 (stereo unspecified)	-27%	16µM*	5µM*	-17%	45µM*	?
CC1CCN(c2nn3c(=O)c(C(=O)NCCc4ccc(Cl)cc4)cnc3s2)CC1	.	3%	0%[59 µM]	.	-15%	-6%
COc1ccc(CNC(=O)COC(=O)c2cc(C)nc3ccccc23)cc1	1%	.	.	.	-19%	10%
CC(=O)c1ccc(N(CC(=O)NC2CCCCC2)C(=O)CNC(=O)c2cccs2)cc1	.	-3%	5%	12%	2%	29%
CC([NH2+][O-])C(C)(C)NO (stereo unspecified)	8%	?	18µM*	?	22µM*	?
